Laboratory results taken from the supplement of paper PMC11732987, “Enantioselective OTUD7B fragment discovery through chemoproteomics screening and high-throughput optimisation” (Communications Chemistry, 2025).

Tests used:
Test in all cases: log2 ratio of Biotin-Ahx-Ub-VS probe labelling (fragment/DMSO); higher = less target engagement (more negative = stronger competition), active = hit call of the paper (q ≤ 0.05, log2 ratio ≤ -1)
Conditions in all cases: compound concentration: 200 uM; treatment time: 3 h
USP19 = target: T1, USP19 (UniProt O94966)
T1 sequence (whole entry): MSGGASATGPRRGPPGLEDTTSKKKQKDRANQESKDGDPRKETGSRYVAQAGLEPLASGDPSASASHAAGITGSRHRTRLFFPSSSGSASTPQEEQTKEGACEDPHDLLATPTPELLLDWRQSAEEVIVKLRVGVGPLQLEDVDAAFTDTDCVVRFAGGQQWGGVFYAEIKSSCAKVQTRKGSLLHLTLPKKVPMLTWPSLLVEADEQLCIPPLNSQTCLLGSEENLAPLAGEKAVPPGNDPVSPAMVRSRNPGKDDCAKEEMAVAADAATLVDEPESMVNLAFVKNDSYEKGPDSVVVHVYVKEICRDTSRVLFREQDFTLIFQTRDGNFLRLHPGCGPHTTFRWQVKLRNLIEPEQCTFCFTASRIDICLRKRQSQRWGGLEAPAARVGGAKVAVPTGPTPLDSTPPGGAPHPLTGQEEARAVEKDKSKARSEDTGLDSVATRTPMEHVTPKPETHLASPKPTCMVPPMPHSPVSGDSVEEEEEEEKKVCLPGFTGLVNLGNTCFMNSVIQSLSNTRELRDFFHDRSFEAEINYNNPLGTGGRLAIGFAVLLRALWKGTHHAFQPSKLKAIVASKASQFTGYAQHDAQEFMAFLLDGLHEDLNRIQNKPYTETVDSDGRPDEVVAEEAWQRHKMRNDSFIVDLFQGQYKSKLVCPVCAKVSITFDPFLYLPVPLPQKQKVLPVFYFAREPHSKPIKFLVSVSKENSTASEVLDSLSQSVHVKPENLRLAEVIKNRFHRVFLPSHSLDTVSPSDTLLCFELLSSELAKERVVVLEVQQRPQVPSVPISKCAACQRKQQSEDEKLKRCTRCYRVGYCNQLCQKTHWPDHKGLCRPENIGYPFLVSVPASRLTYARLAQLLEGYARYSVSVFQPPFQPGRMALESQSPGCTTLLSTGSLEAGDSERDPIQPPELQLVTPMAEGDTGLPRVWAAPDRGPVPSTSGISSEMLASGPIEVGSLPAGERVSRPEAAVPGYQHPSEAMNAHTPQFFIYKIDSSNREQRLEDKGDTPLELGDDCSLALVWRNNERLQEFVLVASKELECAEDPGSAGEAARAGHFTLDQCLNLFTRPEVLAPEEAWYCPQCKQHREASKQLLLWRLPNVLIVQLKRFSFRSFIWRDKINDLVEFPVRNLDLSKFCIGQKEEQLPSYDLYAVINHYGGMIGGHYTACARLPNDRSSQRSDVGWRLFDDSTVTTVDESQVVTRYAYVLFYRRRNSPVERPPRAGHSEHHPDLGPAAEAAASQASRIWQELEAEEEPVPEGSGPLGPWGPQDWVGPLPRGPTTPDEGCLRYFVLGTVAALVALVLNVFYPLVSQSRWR
How it was run: (§1)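 Using Biotin-Ahx-Ub-VS at 0.5 µM final for 1 h, DUBs were labelled in HEK293T lysate (495 µg per sample) that had first been treated in triplicate with fragment at 200 µM or vehicle for 3 h. NeutrAvidin enrichment, LysC and trypsin digestion and diaPASEF LC-MS/MS followed. Spectronaut label-free quantities were global-median-normalised. Values are average log2 fragment/vehicle ratios by unpaired t-test, using proteins with ≥2 unique peptides.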

USP22 = target: T2, USP22 (UniProt Q9UPT9)
T2 sequence (whole entry): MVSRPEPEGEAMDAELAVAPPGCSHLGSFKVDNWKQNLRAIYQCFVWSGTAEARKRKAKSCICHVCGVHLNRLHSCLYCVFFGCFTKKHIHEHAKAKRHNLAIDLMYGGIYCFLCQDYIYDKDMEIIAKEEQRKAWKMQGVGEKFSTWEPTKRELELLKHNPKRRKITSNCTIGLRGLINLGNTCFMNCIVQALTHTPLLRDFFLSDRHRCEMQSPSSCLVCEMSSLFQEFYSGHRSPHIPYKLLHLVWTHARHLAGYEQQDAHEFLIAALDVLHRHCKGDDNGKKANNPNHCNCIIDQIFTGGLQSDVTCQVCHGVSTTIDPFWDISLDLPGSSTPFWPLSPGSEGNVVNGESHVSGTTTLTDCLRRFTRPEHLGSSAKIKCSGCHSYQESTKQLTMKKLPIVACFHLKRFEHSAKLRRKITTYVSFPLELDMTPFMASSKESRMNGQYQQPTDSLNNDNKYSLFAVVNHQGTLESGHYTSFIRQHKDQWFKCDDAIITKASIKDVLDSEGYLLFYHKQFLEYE
How it was run: as §1

USP24 = USP24 (UniProt Q9UPU5)
Chain of USP24 (Q9UPU5 whole entry): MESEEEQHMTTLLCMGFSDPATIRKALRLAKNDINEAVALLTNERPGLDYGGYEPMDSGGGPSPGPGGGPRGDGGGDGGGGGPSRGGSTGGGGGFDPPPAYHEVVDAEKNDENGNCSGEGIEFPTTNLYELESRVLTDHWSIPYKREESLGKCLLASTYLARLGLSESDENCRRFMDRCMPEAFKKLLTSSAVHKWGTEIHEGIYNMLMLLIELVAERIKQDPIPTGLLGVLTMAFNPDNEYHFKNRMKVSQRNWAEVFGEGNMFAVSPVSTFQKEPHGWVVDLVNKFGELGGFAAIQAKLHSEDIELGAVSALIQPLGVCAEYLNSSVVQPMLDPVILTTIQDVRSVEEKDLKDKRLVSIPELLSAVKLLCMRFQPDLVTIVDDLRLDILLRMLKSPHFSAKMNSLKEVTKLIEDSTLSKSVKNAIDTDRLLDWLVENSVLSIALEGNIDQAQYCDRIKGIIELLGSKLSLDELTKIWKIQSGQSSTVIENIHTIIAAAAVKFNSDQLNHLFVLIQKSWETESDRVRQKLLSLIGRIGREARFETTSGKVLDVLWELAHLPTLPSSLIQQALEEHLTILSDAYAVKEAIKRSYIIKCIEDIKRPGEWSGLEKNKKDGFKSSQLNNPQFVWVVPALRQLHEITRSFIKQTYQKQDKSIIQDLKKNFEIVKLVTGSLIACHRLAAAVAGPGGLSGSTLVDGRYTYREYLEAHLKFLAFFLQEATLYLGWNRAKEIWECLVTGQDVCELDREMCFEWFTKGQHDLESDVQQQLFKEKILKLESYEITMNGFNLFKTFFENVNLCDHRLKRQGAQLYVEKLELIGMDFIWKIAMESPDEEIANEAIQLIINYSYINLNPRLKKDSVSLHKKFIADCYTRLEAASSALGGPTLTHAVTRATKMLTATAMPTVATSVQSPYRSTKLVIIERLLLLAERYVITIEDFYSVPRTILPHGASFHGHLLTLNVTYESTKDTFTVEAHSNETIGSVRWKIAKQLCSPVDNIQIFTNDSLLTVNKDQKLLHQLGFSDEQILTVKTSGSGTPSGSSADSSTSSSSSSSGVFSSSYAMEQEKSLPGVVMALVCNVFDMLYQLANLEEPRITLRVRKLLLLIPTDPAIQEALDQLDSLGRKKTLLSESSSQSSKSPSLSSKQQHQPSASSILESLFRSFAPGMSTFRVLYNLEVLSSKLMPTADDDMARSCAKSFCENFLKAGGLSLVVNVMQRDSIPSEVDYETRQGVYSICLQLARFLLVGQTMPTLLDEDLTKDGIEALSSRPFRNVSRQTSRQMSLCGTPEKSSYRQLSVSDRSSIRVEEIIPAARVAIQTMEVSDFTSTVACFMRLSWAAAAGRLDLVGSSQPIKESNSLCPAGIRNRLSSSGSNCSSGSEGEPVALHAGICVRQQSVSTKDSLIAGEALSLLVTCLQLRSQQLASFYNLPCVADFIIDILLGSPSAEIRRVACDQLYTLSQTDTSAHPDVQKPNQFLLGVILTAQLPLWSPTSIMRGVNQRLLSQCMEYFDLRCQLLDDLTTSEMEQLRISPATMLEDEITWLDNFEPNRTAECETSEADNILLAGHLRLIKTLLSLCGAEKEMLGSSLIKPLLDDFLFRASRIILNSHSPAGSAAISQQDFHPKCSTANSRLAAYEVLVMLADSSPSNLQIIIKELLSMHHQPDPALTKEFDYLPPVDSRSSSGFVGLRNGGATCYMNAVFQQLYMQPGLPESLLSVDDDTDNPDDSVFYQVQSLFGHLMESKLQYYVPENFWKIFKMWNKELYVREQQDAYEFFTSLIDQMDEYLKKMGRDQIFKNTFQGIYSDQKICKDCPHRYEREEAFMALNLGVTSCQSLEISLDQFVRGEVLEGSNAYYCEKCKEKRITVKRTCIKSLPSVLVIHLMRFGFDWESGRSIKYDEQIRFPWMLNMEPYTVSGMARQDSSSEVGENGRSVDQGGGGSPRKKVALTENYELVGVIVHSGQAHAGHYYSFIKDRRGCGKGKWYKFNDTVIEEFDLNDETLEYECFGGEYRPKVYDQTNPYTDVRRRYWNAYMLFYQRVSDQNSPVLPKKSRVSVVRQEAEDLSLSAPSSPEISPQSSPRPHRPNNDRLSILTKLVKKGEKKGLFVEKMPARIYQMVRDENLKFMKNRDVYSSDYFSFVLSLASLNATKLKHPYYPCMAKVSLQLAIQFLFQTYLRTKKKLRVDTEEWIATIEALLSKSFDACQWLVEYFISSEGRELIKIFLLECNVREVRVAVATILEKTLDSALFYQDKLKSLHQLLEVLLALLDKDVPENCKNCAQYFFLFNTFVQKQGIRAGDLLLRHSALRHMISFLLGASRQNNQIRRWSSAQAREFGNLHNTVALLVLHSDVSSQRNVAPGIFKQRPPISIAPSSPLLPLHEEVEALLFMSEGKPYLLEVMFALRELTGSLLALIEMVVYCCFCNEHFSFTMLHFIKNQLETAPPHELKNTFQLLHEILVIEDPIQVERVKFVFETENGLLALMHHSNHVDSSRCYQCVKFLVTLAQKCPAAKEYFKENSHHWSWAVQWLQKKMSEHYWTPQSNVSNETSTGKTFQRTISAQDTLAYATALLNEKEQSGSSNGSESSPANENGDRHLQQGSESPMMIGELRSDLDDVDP
How it was run: as §1

USP25 = target: T3, USP25 (UniProt Q9UHP3)
T3 sequence (whole entry): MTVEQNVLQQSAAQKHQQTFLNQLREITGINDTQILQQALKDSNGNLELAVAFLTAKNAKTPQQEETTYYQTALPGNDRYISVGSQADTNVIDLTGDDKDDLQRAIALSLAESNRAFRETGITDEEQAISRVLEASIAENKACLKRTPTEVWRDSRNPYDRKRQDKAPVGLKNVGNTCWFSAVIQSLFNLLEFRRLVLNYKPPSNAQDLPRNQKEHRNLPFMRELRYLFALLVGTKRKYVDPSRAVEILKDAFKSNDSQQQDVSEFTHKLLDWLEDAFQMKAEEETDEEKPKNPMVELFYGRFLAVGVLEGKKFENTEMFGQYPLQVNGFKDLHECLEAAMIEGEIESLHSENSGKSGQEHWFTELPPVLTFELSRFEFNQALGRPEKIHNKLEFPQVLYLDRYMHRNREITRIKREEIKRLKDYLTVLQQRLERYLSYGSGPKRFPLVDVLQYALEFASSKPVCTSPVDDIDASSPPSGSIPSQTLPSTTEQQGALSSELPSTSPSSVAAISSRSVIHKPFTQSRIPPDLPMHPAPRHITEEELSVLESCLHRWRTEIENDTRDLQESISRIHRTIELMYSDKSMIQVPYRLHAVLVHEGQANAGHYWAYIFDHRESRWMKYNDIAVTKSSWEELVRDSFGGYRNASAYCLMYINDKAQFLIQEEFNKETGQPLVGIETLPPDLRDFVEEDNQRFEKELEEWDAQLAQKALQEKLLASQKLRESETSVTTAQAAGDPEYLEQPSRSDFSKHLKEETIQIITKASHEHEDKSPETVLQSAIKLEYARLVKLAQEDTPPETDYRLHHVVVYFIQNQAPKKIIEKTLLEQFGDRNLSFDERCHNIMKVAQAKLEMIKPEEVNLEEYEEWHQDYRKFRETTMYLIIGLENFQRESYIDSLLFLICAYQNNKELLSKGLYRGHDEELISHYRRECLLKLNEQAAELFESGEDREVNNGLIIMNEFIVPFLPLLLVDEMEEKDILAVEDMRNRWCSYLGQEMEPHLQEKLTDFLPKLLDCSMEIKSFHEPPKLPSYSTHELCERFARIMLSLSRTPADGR
How it was run: as §1

USP28 = target: T4, USP28 (UniProt Q96RU2)
T4 sequence (whole entry): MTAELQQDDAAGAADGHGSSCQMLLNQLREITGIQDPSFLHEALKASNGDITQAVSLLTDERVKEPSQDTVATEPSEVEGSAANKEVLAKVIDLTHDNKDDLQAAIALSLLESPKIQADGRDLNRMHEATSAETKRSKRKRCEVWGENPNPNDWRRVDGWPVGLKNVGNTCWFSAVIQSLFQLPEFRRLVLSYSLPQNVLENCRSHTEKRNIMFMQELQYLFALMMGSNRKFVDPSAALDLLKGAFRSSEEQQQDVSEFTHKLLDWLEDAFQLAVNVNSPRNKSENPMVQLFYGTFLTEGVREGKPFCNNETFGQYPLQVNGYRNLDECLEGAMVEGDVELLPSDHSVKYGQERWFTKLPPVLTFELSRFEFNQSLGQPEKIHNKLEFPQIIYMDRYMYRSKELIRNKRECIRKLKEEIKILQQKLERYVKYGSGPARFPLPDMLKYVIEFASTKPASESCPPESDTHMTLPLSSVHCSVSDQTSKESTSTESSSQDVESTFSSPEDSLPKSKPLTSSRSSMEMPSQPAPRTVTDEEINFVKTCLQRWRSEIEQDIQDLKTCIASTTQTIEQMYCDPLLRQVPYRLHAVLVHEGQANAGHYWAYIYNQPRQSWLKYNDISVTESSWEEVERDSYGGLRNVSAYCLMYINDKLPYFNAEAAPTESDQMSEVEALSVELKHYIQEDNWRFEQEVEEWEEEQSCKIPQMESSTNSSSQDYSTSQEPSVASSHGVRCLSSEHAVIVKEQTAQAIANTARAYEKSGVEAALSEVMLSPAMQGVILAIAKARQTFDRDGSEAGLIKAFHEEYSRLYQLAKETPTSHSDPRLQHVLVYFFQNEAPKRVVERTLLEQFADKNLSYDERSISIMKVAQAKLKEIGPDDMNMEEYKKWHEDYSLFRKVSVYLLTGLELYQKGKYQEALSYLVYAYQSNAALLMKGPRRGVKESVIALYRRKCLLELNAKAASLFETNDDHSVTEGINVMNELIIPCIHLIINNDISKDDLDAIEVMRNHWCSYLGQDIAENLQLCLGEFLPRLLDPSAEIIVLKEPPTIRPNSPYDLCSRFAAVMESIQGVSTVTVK
How it was run: as §1

Measured: log2 ratio of Biotin-Ahx-Ub-VS probe labelling

O=C(CCl)N1CCCC1c1ccsc1 (stereo not given)
inactive: USP19 -0.475 | USP22 -0.304 | USP24 -0.738 | USP25 -0.456 | USP28 -0.704
